Source: paper PMC13423814

Assays:
Conditions in all cases: DSSO, in cells
DDX24 = DDX24 (UniProt Q9GZR7)
DDX54 = DDX54 (UniProt Q8TDD1)
DDX56 = DDX56 (UniProt Q9NY93)
DIMT1 = DIMT1 (UniProt Q9UNQ2)
DNAJB11 = DNAJB11 (UniProt Q9UBS4)
EBNA1BP2 = EBNA1BP2 (UniProt Q99848)
PWP1 = PWP1 (UniProt Q13610)
ECPAS = ECPAS (UniProt Q5VYK3)
EEF1A2 = EEF1A2 (UniProt Q05639)
EEF1D = EEF1D (UniProt P29692)
EIF3B = EIF3B (UniProt P55884)
EIF3H = EIF3H (UniProt O15372)
EIF3M = EIF3M (UniProt Q7L2H7)
EMC2 = EMC2 (UniProt Q15006)
ENO3 = ENO3 (UniProt P13929)
ESYT1 = ESYT1 (UniProt Q9BSJ8)
EXOC8 = EXOC8 (UniProt Q8IYI6)
EXOSC4 = EXOSC4 (UniProt Q9NPD3)
FARSA = FARSA (UniProt Q9Y285)
FBL = FBL (UniProt P22087)
FDXR = FDXR (UniProt P22570)
FLNA = FLNA (UniProt P21333)
GCN1 = GCN1 (UniProt Q92616)
GNG12 = GNG12 (UniProt Q9UBI6)
GNL2 = GNL2 (UniProt Q13823)
GTPBP4 = GTPBP4 (UniProt Q9BZE4)
GTF2F1 = GTF2F1 (UniProt P35269)
H1-3 = H1-3 (UniProt P16402)
NOP53 = NOP53 (UniProt Q9NZM5)
RPL6 = RPL6 (UniProt Q02878)
TOP2A = TOP2A (UniProt P11388)
H2AC20 = H2AC20 (UniProt Q16777)
H2BC18 = H2BC18 (UniProt Q5QNW6)
H2BC5 = H2BC5 (UniProt P58876)
HADHA = HADHA (UniProt P40939)
TIMM50 = TIMM50 (UniProt Q3ZCQ8)
HADHB = HADHB (UniProt P55084)
SLC25A3 = SLC25A3 (UniProt Q00325)
HIBCH = HIBCH (UniProt Q6NVY1)
HKDC1 = HKDC1 (UniProt Q2TB90)
HSPA9 = HSPA9 (UniProt P38646)
HSPA2 = HSPA2 (UniProt P54652)
IARS1 = IARS1 (UniProt P41252)
IMMT = IMMT (UniProt Q16891)
PTGES2 = PTGES2 (UniProt Q9H7Z7)

RPL18, Q07020
cross-linked residues (DDX24): K49 - K772

SURF6, O75683
cross-linked residues (DDX54): K317 - K848

PDCD11, Q14690
cross-linked residues (DDX56): K122 - T91

DHX37, Q8IY37
cross-linked residues (DIMT1): K131 - K253

SDF2, Q99470
cross-linked residues (DNAJB11): K197 - K39

BRIX1, Q8TDN6
cross-linked residues (EBNA1BP2): K276 - K94

RPL15, P61313
cross-linked residues (EBNA1BP2): K83 - K149
cross-linked residues (PWP1): K56 - K40

PSMA1, P25786
cross-linked residues (ECPAS): K243 - K1217

RPL12, P30050
cross-linked residues (EEF1A2): K40 - K392

EEF1B2, P24534
cross-linked residues (EEF1D): S128 - K117

RPS9, P46781
cross-linked residues (EIF3B): K139 - K552

EIF3F, O00303
cross-linked residues (EIF3H): K238 - K221
cross-linked residues (EIF3M): K238 - K177

EIF3H, O15372
cross-linked residues (EIF3M): K221 - K115

EMC8, O43402
cross-linked residues (EMC2): K100 - K136

ENO2, P09104
cross-linked residues (ENO3): K256 - K275

ESYT2, A0FGR8
cross-linked residues (ESYT1): K200 - K197

EXOC5, O00471
cross-linked residues (EXOC8): K132 - K60

EXOSC9, Q06265
cross-linked residues (EXOSC4): K67 - K95

FARSB, Q9NSD9
cross-linked residues (FARSA): K53 - K117

NOP56, O00567
cross-linked residues (FBL): K158 - K205

DLD, P09622
cross-linked residues (FDXR): K430 - K287

FLNB, O75369
cross-linked residues (FLNA): K2576 - K2607

RPS19, P39019
cross-linked residues (GCN1): K143 - K1556

GNAI3, P08754
cross-linked residues (GNG12): K92 - K4

RPL23, P62829
cross-linked residues (GNL2): K66 - K434
cross-linked residues (GTPBP4): K113 - K103

POLR2B, P30876
cross-linked residues (GTF2F1): K210 - K290

NSA2, O95478
cross-linked residues (GTPBP4): K134 - K118

NPM1, P06748
cross-linked residues (H1-3): K141 - K33
cross-linked residues (NOP53): S149 - K432
cross-linked residues (RPL6): S139 - K237
cross-linked residues (TOP2A): K263 - K798

H1-5, P16401
cross-linked residues (H2AC20): K78 - K125

H2BC5, P58876
cross-linked residues (H2BC18): K6 - K21

HMGA1, P17096
cross-linked residues (H2BC5): K15 - K6

SLC25A6, P12236
cross-linked residues (HADHA): K147 - S624
cross-linked residues (TIMM50): K147 - T46

HADHA, P40939
cross-linked residues (HADHB): K406 - K272
cross-linked residues (SLC25A3): K569 - K295

PMPCA, Q10713
cross-linked residues (HIBCH): K299 - K353

CPT1A, P50416
cross-linked residues (HKDC1): K332 - K53

VDAC1, P21796
cross-linked residues (HKDC1): K109 - K312

ETFB, P38117
cross-linked residues (HSPA9): K238 - K625

HSPA4, P34932
cross-linked residues (HSPA2): K272 - K57

EPRS1, P07814
cross-linked residues (IARS1): K512 - K1113

GPD2, P43304
cross-linked residues (IMMT): K458 - T78
cross-linked residues (PTGES2): K510 - K225
